PABP FP inh: PABP poly(A) RNA binding inhibitors, primary screen, biochemical, fluorescence polarization, uHTS; actives 1% (n = 290,000); inhibition, % at 35 µM;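 note: calls also rest on retests at 20 µM and on dose response follow-up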
eIF4H FP inh: human eIF4H binding inhibitors, primary screen, translation initiation inhibitor project, biochemical, uHTS, fluorescence polarization; eIF4H fluorescence polarization binding assay; AID 2012, 2009; inhibition, % at 35 µM; actives 0.94% (n = 290,000); Eukaryotic translation initiation factor 4H (Homo sapiens), Q15056;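 note: calls also rest on retests at 20 µM and on dose response follow-up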
eIF4E 4G PPI: eIF4E–eIF4G protein interaction inhibitors, primary screen, biochemical, uHTS, TR-FRET, eIF4GI fragment; AID 782, 2007; Eukaryotic translation initiation factor 4E (Mus musculus) + Eukaryotic translation …; actives 0.37% (n = 220,000); TR-FRET eIF4E-eIF4GI(517-606) binding, 2 h; inhibition, % at 21.7 µM;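 active = inhibition above about 30%, limit read from the data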
PERK inhibitor: block of dimerizer-induced PERK translation repression, primary screen, PERK inhibitor project, CHO PERK-DD cells, SEAP luminescence, HTS; CHO PERK-DD fusion, SEAP luminescence translation reporter; inhibition, % at 5.6 µM; actives 0.17% (n = 220,000); AID 1416, 2008;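 active = inhibition above the mean inhibition of all tested compounds plus 3 SD, set separately per screening campaign, cut at about 2.9% in these data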;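 note: PERK kinase domain activated by AP20187 dimerizer at 100 nM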
PABP1 MLLE inh: inhibitors of PABP1 MLLE–PAM2 peptide binding, primary screen, biochemical, fluorescence polarization, FITC-PAM2, GST-MLLE; Polyadenylate-binding protein 1 (Homo sapiens), P11940; inhibition, % at 20 µM; actives 0.36% (n = 360,000); in the data active = inhibition above about 35%, passing the limit was not always enough
A number is an active result; – = inactive; ? = inconclusive; · = not tested or not shown; + = active, no number; ! = not active in a repeat; [ ] = another dose, or the depositor's remark. Sampled rows, rich in hits. Any-hit rate of the full collection: about 1.6%. Unless noted, the rule behind the calls is not given here.

SMILES	PABP FP inh	eIF4H FP inh	eIF4E 4G PPI	PERK inhibitor	PABP1 MLLE inh
COc1cc([N+](=O)[O-])ccc1-c1ccc(/C=N/NC(N)=O)o1	44	–	–	–	–
Cc1ccc(C(=O)Nc2nc3ccccc3c(=O)s2)cc1	–	–	–	–	46
COC(=O)[C@@]1(C)[C@H]2C(=O)N(C)C(=O)[C@H]2[C@H]2CN(C)C(=NC3CCCCC3)N21	·	·	·	·	–
CSc1nsc(NC(=O)OCc2ccc(Cl)cc2)n1	–	–	·	·	–
COc1cc(N=c2ssnc2Cl)c(OC)cc1Cl	–	–	73[fluorescence artefact?]	–	–
CCOc1ccccc1NC(=O)CCS(=O)(=O)c1ccc(Br)cc1	46	84	·	·	–
CCOC(=O)c1ncn2c1CN(C)C(=O)c1cc(F)ccc1-2	–	–	–	3.1!	–
Cc1ccc2c(Cl)cc(Cl)c(OCC(=O)NC(=O)NCc3ccco3)c2n1	–	–	–	–	–
O=C(NC(Sc1ccc(Cl)cc1)C(=O)O)c1ccccc1 (stereo not drawn)	·	·	·	·	39.8
O=C(CCN1CCOCC1)NNC(=S)NC(=O)c1ccccc1	–	–	–	–	38.4
CCOC(=O)C(=O)N(C)c1c(CC)nc2c(OCc3cc(Cl)cc(Cl)c3)cccn12	·	·	·	·	–
CNC(=O)c1c(N)sc2c1CCCCC2	128	124	–	–	·
CC(=O)c1cccc(NC(=S)NC(=O)c2ccc(Br)cc2)c1	–	–	–	–	41
CCOC(=O)COc1cccc2c(=O)n(CC(=O)N3CCCCC3)ccc12	61.1	102.8	–	–	–
CC(C)C(NC(=O)c1c(F)cccc1F)C(=O)N1CCN(S(=O)(=O)/C=C/c2ccccc2)CC1 (stereo not drawn)	·	·	·	·	–
CCC1(c2ccccc2)CN(C)C1=O (stereo not drawn)	·	·	·	·	–
O=C(NC1CC1)C1CCN(C2CCN(C(=O)Cc3ccc(F)cc3)CC2)CC1	–	–	–	–	–
CCOC(=O)Cc1csc(NC(=S)NC(=O)c2ccccc2)n1	–	–	–	–	–
COc1cc2ccccc2ccc1=NO	·	·	·	·	–
COc1ccc(-n2cnnc2SCC(=O)Nc2cc(C)on2)cc1	17.9	63.4	–	–	–
Cc1ccc(NC(=O)c2cc(N3C(=O)C=CC3=O)ccc2Cl)cc1C	+	?	–	–	–
CCN1C[C@@H]2[C@@H]3C(=O)N(Cc4ccccc4)C(=O)[C@@H]3[C@](CC)(C1=O)N2C(=O)c1ccccc1	·	·	·	·	–
Cc1ccc(NS(=O)(=O)c2c(C)ccc3nsnc23)c([N+](=O)[O-])c1	–	–	·	·	–
O=C(O)Cn1nc(-c2ccccc2)oc1=O	–	–	–	3.0	–
CCn1c(SCC(=O)N/N=C/C=C\c2ccco2)nc2ccccc21	·	·	–	–	–
SMILES	PABP FP inh	eIF4H FP inh	eIF4E 4G PPI	PERK inhibitor	PABP1 MLLE inh
Cc1oc(-c2ccc(F)cc2)cc1-c1nn2c(-c3ccco3)nnc2s1	·	·	·	–	·
CCOC(=O)C1=CN(Cc2ccco2)S(=O)(=O)N(CC)C1c1cccc(OC)c1 (stereo not drawn)	·	·	·	·	–
CC1CN(c2nc3ccccc3nc2C(C#N)C(=O)NCc2ccc3c(c2)OCO3)CC(C)O1 (stereo not drawn)	94	–	–	–	–
CC(=O)Nc1ccc(S(=O)(=O)Nc2c(NC3CCCCC3)c3ccccc3oc2=O)cc1	–	–	·	·	–
Cc1ccc(NC(=O)c2sc3nc4c(c(-c5ccco5)c3c2N)CCC4)cc1	53	82	–	–	–
CN(C)c1cccc(NC2=CC(=[N+]3CCOCC3)CC(C)(C)C2)c1	58	–	–	–	–
Cn1nnc2c(C(N)=O)ncn2c1=O	–	–	–	–	39
NC(=O)c1c(N)sc2c1CCCCC2	–	–	·	–	–
Cc1cc(/C=C\c2nc(O)c([N+](=O)[O-])c(=O)[nH]2)c(C)n1-c1ccccc1	–	62	–	–	–
C[C@@H]1CCCCO[C@H](CN(C)S(=O)(=O)c2cn(C)cn2)[C@@H](C)CN([C@H](C)CO)C(=O)c2cc(NC(=O)c3ccncc3)ccc2O1	·	·	·	·	–
Cc1cc(SCC(=O)N/N=C/c2ccc(O)c(O)c2O)c(C)cc1Br	60	93	–	–	–
Nc1c(C(=O)Nc2ccccc2)sc2nc3c(c(-c4ccco4)c12)CCCC3	–	–	–	–	–

Screens from PubChem.
